1 sequence from publication PMC7862700, “An all-to-all approach to the identification of sequence-specific readers for epigenetic DNA modifications on cytosine” can be followed below.

Holding throughout (experiment): DAPPL (digital affinity profiling via proximity ligation, sequencing); 10 mM Tris-HCl pH 7.5, 50 mM NaCl, 1 mM DTT, 4% glycerol, room temperature, 30 min; GST-TFs on glutathione beads, 16-mer random dsDNA library, 0.1% formaldehyde crosslink after washing; high values mean tight binding
In one experiment the target is T1, FLI1 (Homo sapiens, UniProt Q01543 1-452).
T1 sequence: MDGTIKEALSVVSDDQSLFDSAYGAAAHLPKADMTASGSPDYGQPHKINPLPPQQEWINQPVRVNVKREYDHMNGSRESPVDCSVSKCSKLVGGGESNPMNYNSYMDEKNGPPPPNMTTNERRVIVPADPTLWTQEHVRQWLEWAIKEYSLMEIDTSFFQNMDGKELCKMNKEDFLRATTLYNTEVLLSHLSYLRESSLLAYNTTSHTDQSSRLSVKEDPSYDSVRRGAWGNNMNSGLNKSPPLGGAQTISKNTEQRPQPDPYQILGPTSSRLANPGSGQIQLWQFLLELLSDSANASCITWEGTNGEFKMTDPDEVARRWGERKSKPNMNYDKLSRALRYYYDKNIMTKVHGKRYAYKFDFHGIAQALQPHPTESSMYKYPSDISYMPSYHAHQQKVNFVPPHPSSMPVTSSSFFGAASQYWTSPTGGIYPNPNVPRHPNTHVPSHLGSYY
The note with it: protein: recombinant; tags: N-terminal GST; dsDNA, one strand shown. In outline: (§1)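 Sequencing on an Illumina NextSeq500 followed washing, crosslinking with 0.1% formaldehyde, proximity ligation (BsaI/T4 ligase, 1 h, 37 °C) and PCR amplification of pools that had been incubated for 30 min at room temperature with 200 nmole of a random double-stranded 16-mer DNA library in Tris/NaCl/DTT/glycerol buffer. Each pool held DNA-barcoded human transcription factors, expressed in yeast as GST fusions and captured on glutathione beads, plus a tag-only sample. Binding signal is a hexamer's read frequency for a factor divided by its frequency in the tag-only sample.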

A further experiment has as its target T2, ELK1 (Homo sapiens, UniProt P19419 1-428).
T2 sequence: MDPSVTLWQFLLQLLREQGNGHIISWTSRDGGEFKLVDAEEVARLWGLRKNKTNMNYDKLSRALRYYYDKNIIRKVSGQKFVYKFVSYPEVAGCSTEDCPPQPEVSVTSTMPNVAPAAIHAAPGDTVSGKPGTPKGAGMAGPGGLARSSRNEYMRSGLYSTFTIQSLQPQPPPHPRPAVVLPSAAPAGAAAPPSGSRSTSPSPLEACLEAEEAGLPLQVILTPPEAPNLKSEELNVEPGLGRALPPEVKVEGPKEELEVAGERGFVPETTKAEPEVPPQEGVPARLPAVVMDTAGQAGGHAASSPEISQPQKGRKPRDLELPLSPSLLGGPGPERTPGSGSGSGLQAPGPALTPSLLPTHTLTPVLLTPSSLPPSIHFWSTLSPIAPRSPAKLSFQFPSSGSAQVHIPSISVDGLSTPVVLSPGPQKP
As to conditions: protein: recombinant; tags: N-terminal GST; dsDNA, one strand shown. An outline of the steps:
as §1

For another experiment, the target named is T3, GABPA (Homo sapiens, UniProt Q06546 1-454).
T3 sequence: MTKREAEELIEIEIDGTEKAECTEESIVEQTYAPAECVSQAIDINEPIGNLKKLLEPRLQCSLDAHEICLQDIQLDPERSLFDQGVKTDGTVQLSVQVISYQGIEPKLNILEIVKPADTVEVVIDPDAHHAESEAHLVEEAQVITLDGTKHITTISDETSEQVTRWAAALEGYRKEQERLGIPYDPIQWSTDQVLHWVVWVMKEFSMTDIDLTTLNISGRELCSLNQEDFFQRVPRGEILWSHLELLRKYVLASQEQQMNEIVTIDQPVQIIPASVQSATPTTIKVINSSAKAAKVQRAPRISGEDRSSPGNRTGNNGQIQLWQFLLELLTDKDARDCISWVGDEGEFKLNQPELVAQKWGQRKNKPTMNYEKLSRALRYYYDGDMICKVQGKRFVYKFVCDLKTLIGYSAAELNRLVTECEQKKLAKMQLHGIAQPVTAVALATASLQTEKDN
As to conditions: protein: recombinant; tags: N-terminal GST; dsDNA, one strand shown. In outline: as §1

The next experiment has as its target T4, ERG (Homo sapiens, UniProt P11308 1-479).
T4 sequence: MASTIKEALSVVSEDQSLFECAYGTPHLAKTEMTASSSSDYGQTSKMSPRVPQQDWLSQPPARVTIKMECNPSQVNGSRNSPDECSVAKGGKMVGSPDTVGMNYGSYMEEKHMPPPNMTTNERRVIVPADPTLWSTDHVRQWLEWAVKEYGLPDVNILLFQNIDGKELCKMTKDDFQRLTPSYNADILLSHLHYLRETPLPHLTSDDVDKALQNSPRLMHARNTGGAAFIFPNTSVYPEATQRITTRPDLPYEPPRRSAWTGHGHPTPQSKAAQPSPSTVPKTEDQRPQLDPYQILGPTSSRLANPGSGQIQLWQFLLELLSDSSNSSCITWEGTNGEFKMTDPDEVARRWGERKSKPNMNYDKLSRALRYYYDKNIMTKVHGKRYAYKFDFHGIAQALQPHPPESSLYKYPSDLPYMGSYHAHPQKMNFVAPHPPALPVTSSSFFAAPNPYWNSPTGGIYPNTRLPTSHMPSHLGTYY
The note with it: protein: recombinant; tags: N-terminal GST; dsDNA, one strand shown. An outline of the steps: as §1

The target in the next experiment is ELF1 (Homo sapiens, UniProt P32519 1-619). As to conditions: protein: recombinant; tags: N-terminal GST; dsDNA, one strand shown. An outline of the steps: as §1
Sequence of ELF1 (P32519 whole entry): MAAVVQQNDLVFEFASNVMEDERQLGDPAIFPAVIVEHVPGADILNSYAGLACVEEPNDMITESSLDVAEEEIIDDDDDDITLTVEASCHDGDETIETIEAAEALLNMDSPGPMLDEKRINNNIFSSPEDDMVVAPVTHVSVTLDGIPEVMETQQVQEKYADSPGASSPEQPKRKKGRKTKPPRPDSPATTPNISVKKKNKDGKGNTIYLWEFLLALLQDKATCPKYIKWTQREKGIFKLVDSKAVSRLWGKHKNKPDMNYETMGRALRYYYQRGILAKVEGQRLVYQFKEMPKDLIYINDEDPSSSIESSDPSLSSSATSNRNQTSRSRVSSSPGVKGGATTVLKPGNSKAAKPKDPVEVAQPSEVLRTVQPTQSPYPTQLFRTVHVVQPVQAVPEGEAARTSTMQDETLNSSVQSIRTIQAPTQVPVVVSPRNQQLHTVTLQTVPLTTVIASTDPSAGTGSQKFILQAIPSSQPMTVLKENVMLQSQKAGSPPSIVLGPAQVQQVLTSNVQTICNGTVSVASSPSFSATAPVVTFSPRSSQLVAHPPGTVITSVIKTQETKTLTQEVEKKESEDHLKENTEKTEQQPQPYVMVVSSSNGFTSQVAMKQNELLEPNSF
In another experiment the target is T5, EHF (Homo sapiens, UniProt Q9NZC4 1-300).
T5 sequence: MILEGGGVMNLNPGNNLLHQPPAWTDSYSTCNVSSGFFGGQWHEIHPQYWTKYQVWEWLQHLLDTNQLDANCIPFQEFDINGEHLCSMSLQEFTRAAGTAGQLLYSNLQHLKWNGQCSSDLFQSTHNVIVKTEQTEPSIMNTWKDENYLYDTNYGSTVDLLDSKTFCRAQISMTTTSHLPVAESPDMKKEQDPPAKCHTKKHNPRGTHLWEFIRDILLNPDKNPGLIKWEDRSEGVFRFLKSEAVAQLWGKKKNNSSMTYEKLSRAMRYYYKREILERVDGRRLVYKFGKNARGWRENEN
As to conditions: protein: recombinant; tags: N-terminal GST; dsDNA, one strand shown. In outline: as §1

For the next experiment, the target named is SPI1 (Homo sapiens, UniProt P17947 1-270). As to conditions: protein: recombinant; tags: N-terminal GST; dsDNA, one strand shown. An outline of the steps:
as §1

The next experiment addresses SPIB (Homo sapiens, UniProt Q01892 1-262). As to conditions: protein: recombinant; tags: N-terminal GST; dsDNA, one strand shown. In outline:
as §1

In a further experiment the target is T6, FEV (Homo sapiens, UniProt Q99581 1-238).
T6 sequence: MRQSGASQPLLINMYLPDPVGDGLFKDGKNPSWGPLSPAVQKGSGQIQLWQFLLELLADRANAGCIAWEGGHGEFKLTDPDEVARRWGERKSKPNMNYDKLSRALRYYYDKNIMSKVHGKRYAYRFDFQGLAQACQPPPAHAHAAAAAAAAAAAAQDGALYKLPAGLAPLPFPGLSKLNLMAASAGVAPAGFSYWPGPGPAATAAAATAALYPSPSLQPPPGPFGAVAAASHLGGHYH
As to conditions: protein: recombinant; tags: N-terminal GST; dsDNA, one strand shown. An outline of the steps:
as §1

For the next experiment, the target named is ETV5 (Homo sapiens, UniProt P41161 1-510). As to conditions: protein: recombinant; tags: N-terminal GST; dsDNA, one strand shown. In outline: as §1
Sequence of ETV5 (P41161 whole entry): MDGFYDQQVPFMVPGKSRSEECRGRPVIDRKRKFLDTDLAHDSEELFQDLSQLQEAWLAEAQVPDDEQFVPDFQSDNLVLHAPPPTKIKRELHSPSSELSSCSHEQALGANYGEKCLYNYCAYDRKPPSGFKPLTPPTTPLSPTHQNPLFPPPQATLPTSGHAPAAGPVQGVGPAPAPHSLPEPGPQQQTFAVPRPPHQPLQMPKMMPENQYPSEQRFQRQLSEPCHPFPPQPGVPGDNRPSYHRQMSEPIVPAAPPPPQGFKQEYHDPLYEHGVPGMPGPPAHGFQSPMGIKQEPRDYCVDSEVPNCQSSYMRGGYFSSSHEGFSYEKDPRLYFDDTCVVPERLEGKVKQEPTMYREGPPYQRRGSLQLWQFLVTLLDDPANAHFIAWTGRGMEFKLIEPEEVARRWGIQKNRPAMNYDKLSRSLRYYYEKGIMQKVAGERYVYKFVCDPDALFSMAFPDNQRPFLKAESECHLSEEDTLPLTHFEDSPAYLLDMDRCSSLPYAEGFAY
Another experiment deals with HSF1 (Homo sapiens, UniProt Q00613 1-529). The note with it: protein: recombinant; tags: N-terminal GST; chain copies: 3; dsDNA, one strand shown. In outline: as §1
Sequence of HSF1 (Q00613 whole entry): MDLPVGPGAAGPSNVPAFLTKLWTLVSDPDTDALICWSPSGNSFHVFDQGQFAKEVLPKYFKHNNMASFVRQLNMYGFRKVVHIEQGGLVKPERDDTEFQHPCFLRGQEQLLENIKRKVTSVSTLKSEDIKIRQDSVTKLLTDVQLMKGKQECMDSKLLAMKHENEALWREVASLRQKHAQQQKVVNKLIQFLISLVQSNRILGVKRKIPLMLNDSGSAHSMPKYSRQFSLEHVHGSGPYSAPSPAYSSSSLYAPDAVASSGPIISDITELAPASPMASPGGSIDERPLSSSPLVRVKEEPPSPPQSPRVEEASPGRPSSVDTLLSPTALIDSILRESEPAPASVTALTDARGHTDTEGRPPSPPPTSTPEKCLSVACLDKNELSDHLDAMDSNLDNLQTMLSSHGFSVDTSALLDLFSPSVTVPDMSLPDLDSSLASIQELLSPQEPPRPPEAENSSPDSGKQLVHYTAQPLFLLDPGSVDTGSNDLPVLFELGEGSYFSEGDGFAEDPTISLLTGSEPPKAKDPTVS
The next experiment concerns the target T7, SPIC (Homo sapiens, UniProt Q8N5J4 1-248).
T7 sequence: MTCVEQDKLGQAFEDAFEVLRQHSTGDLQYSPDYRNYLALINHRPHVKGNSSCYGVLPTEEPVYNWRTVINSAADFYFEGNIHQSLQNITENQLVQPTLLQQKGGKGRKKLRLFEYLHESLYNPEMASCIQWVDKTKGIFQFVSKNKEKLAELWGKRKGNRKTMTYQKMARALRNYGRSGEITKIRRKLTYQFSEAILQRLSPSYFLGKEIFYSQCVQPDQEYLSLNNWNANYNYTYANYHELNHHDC
As to conditions: protein: recombinant; tags: N-terminal GST; dsDNA, one strand shown. An outline of the steps:
as §1

The next experiment has as its target ELF4 (Homo sapiens, UniProt Q99607 1-663). The note with it: protein: recombinant; tags: N-terminal GST; dsDNA, one strand shown. In outline:
as §1

The target of the next experiment is T8, ELK4 (Homo sapiens, UniProt P28324-2 1-405).
T8 sequence: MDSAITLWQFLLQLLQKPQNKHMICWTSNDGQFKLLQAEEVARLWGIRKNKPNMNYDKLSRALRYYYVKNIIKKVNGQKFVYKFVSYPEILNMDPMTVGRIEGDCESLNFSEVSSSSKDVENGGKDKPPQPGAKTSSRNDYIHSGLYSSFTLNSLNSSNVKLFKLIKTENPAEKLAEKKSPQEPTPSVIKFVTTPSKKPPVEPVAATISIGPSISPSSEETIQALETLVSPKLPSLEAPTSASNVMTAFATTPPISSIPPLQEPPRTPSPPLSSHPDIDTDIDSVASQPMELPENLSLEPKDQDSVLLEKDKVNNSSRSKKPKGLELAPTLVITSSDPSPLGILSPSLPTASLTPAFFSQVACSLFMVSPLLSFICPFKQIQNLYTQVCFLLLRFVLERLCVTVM
The note with it: protein: recombinant; tags: N-terminal GST; dsDNA, one strand shown. In outline:
as §1

A further experiment concerns the target T9, ETV2 (Homo sapiens, UniProt O00321 1-342).
T9 sequence: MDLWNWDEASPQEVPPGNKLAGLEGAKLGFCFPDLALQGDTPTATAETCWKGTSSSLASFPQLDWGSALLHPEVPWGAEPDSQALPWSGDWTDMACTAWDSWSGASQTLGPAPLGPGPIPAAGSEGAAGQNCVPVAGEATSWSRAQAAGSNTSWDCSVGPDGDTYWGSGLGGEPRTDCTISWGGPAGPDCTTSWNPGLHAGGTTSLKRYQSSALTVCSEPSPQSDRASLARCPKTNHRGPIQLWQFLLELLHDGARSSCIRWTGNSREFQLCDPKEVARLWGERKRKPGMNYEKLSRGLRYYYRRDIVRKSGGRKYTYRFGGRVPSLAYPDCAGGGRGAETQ
As to conditions: protein: recombinant; tags: N-terminal GST; dsDNA, one strand shown. An outline of the steps: as §1

For the next experiment, the target named is T10, ELF3 (Homo sapiens, UniProt P78545 1-371).
T10 sequence: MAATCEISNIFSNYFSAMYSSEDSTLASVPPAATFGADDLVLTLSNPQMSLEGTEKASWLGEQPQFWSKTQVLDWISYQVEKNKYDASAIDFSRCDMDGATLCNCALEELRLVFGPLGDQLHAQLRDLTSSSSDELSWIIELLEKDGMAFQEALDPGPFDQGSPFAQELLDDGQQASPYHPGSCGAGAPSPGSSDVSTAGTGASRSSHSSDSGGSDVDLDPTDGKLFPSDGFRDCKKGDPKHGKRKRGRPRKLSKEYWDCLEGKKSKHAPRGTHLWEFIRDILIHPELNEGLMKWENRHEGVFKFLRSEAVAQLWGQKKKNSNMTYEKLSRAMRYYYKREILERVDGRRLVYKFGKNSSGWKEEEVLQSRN
As to conditions: protein: recombinant; tags: N-terminal GST; dsDNA, one strand shown. An outline of the steps: as §1

Another experiment has as its target CRX (Homo sapiens, UniProt O43186 1-299). As to conditions: protein: recombinant; tags: N-terminal GST; dsDNA, one strand shown. An outline of the steps:
as §1

A further experiment concerns the target ETV1 (Homo sapiens, UniProt P50549 1-477). The note with it: protein: recombinant; tags: N-terminal GST; dsDNA, one strand shown. In outline: as §1

Sequence of ETV1 (P50549 whole entry): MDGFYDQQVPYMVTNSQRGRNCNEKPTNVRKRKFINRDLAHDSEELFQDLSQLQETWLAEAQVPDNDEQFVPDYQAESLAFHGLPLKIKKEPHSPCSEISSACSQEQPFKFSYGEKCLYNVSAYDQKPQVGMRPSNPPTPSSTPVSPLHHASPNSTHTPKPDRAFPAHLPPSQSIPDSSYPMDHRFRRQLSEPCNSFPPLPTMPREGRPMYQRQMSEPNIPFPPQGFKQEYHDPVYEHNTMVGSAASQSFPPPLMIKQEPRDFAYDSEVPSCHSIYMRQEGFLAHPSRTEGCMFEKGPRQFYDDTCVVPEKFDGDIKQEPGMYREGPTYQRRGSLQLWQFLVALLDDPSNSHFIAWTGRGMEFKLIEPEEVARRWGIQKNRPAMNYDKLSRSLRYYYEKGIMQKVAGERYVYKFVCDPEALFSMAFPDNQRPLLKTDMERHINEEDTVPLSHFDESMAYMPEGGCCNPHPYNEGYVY
Sequence of CRX (O43186 whole entry): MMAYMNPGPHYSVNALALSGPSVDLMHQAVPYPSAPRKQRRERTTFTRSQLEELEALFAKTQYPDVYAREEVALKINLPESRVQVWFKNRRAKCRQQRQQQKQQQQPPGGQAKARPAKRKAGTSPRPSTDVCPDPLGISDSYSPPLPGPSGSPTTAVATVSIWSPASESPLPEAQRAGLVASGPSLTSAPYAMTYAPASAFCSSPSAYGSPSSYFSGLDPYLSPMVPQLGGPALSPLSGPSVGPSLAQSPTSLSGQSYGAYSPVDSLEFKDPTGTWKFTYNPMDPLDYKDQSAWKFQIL
Sequence of SPIB (Q01892 whole entry): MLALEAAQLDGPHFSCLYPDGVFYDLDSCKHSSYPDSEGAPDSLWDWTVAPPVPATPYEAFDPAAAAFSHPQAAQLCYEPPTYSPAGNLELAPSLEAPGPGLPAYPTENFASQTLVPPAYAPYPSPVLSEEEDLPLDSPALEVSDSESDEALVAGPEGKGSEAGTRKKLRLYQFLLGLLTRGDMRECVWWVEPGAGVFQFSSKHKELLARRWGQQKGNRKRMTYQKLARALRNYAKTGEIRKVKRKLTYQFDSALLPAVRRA
Sequence of ELF4 (Q99607 whole entry): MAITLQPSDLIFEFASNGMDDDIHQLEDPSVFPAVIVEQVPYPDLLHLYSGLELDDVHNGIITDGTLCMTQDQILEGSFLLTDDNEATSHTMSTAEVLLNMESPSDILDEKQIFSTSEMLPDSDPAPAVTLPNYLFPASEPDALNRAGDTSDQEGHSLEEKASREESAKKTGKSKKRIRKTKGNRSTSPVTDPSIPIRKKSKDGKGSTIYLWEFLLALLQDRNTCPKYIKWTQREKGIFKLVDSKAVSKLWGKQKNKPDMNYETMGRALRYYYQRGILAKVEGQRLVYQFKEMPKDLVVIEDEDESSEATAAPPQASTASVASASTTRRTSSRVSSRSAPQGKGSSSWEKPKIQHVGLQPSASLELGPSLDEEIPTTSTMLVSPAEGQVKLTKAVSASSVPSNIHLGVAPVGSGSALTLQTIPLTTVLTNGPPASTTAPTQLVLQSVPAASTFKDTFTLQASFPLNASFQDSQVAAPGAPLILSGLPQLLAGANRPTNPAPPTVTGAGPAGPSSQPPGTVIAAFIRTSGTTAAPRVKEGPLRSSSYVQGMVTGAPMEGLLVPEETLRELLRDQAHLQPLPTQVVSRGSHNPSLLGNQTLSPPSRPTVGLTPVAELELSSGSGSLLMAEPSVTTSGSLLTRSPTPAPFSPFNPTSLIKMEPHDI

Turning to GCTTAG, the binding signal with FLI1 was 1.14 fold enrichment (6-mer frequency, TF over GST control); in the experiment with ELK1, 1.06 fold enrichment (6-mer frequency, TF over GST control); in the experiment with GABPA, 1.19 fold enrichment (6-mer frequency, TF over GST control); with ERG it was 1.18 fold enrichment (6-mer frequency, TF over GST control); with ELF1, 1.15 fold enrichment (6-mer frequency, TF over GST control); with EHF it was 1.11 fold enrichment (6-mer frequency, TF over GST control). For the same sequence, the binding signal in the experiment with SPI1 is 1.1 fold enrichment (6-mer frequency, TF over GST control); with SPIB, 1.09 fold enrichment (6-mer frequency, TF over GST control); with FEV it was 1.08 fold enrichment (6-mer frequency, TF over GST control); with ETV5, 1.13 fold enrichment (6-mer frequency, TF over GST control); with HSF1, 1.78 fold enrichment (6-mer frequency, TF over GST control); in the experiment with SPIC, 1.12 fold enrichment (6-mer frequency, TF over GST control). For the same sequence, the binding signal with ELF4 is 1.1 fold enrichment (6-mer frequency, TF over GST control); in the experiment with ELK4 it was 1.17 fold enrichment (6-mer frequency, TF over GST control); with ETV2, 1.08 fold enrichment (6-mer frequency, TF over GST control); with ELF3, 1.09 fold enrichment (6-mer frequency, TF over GST control); in the experiment with CRX, 2.49 fold enrichment (6-mer frequency, TF over GST control); with ETV1, 1.27 fold enrichment (6-mer frequency, TF over GST control).
